# Results: the supplement of paper PMC11732987, “Enantioselective OTUD7B fragment discovery through chemoproteomics screening and high-throughput optimisation” (Communications Chemistry, 2025)
# A number with no mark means an inactive call.
# How the values were obtained:
# Assay in all cases: log2 ratio of Biotin-Ahx-Ub-VS probe labelling (fragment/DMSO); higher = less target engagement (more negative = stronger competition), active = hit call of the paper (q ≤ 0.05, log2 ratio ≤ -1)
# Settings in all cases: compound concentration: 200 uM; treatment time: 3 h
# USP19 = target: T1, USP19 (UniProt O94966)
# T1 sequence (whole entry): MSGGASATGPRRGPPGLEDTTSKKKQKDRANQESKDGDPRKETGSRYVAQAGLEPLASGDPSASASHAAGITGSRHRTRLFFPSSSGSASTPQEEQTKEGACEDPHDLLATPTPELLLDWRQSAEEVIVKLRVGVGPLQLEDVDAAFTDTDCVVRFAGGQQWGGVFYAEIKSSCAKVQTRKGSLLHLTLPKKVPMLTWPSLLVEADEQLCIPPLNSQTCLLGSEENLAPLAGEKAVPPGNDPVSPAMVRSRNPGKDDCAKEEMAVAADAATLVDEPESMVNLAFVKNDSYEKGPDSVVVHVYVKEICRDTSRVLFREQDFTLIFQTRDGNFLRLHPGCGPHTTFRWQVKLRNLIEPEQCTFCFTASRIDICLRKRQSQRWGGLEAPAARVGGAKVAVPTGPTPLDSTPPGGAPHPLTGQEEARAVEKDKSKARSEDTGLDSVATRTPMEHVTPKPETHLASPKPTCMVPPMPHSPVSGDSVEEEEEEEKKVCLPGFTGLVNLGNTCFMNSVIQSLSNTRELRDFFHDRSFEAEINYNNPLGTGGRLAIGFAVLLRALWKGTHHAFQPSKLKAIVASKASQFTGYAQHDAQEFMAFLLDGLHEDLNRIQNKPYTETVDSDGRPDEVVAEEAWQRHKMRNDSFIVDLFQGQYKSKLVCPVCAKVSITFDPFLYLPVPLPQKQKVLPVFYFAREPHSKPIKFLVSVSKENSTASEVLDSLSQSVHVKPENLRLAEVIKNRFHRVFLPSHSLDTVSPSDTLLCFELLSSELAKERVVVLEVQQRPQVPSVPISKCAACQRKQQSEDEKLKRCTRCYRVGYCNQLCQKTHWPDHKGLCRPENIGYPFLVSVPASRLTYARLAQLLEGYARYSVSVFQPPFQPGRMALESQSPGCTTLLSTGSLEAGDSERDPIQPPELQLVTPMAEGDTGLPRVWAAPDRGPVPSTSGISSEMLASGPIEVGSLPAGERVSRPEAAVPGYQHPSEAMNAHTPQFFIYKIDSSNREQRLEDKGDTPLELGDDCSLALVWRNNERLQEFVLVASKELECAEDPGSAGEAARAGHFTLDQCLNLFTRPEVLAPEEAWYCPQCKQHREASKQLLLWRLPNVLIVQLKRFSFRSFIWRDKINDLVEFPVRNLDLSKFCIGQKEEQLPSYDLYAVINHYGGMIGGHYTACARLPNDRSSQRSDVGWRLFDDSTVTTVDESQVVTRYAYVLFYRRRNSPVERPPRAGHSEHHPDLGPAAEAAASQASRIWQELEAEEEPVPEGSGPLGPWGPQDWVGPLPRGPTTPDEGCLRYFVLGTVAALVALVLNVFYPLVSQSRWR
# In short: (§1)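 HEK293T lysate, 495 µg per sample in Tris/CHAPS/IGEPAL buffer with protease inhibitors, was treated in triplicate with fragment at 200 µM or vehicle for 3 h and then with Biotin-Ahx-Ub-VS at 0.5 µM final for 1 h. Labelled DUBs were NeutrAvidin-enriched, digested with LysC and trypsin, and run by diaPASEF LC-MS/MS. Spectronaut label-free quantities were global-median-normalised, and values are average log2 fragment/vehicle ratios by unpaired t-test on proteins with ≥2 unique peptides.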
# USP24 = USP24 (UniProt Q9UPU5)
# In short: as §1
# USP25 = target: T2, USP25 (UniProt Q9UHP3)
# T2 sequence (whole entry): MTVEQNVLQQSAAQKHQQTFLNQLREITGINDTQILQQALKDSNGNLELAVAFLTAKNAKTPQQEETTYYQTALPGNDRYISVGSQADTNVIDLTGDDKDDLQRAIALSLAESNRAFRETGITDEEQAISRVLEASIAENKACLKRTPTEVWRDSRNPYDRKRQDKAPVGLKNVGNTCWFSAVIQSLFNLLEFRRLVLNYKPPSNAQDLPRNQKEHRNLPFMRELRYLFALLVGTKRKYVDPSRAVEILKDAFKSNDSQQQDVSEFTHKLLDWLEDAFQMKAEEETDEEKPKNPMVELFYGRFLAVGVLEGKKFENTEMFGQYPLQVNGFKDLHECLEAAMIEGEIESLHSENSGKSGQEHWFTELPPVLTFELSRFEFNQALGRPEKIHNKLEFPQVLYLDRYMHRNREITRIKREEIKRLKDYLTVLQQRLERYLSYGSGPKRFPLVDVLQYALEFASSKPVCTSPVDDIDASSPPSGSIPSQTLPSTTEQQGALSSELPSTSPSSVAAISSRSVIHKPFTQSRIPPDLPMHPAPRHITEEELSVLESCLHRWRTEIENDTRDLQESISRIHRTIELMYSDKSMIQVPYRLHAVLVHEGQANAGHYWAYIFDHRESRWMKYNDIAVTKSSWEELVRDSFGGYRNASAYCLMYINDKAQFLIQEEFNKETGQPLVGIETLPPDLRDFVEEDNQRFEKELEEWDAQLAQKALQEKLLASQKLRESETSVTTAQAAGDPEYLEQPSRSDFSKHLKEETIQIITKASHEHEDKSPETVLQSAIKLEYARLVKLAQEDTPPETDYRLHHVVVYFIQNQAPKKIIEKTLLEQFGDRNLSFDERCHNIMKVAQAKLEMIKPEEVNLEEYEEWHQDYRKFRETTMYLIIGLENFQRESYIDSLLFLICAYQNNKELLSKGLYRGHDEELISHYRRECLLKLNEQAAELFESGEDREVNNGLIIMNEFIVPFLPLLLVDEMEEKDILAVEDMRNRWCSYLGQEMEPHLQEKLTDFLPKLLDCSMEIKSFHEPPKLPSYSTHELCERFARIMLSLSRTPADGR
# In short: as §1
# USP28 = target: T3, USP28 (UniProt Q96RU2)
# T3 sequence (whole entry): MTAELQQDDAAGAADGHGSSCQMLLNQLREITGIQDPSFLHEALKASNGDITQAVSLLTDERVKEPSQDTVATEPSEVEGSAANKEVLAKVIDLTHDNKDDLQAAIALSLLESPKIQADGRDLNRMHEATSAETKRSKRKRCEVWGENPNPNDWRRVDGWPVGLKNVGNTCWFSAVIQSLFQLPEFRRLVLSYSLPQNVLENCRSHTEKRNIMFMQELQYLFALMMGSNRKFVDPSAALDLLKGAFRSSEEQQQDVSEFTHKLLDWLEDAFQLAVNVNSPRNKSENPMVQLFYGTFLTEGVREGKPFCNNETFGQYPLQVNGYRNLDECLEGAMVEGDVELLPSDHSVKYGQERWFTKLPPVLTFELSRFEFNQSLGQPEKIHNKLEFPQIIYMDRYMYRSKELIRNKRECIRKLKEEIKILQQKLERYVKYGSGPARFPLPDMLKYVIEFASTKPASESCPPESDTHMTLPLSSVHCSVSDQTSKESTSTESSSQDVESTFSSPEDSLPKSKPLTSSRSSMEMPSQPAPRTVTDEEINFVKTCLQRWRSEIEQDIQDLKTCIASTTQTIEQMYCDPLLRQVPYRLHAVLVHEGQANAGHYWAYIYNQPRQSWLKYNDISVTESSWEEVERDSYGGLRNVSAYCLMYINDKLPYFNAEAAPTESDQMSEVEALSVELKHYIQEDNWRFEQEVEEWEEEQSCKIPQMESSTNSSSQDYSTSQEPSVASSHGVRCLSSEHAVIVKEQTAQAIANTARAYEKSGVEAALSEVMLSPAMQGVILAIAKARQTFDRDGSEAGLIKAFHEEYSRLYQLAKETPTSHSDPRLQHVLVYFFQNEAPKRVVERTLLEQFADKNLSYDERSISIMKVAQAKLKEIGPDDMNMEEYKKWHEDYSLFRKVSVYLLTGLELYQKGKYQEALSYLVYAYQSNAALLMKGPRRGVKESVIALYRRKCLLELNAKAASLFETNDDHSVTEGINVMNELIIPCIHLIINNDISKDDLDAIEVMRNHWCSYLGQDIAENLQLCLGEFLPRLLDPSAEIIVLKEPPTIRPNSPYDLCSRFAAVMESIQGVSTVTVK
# In short: as §1
# Chain of USP24 (Q9UPU5 whole entry): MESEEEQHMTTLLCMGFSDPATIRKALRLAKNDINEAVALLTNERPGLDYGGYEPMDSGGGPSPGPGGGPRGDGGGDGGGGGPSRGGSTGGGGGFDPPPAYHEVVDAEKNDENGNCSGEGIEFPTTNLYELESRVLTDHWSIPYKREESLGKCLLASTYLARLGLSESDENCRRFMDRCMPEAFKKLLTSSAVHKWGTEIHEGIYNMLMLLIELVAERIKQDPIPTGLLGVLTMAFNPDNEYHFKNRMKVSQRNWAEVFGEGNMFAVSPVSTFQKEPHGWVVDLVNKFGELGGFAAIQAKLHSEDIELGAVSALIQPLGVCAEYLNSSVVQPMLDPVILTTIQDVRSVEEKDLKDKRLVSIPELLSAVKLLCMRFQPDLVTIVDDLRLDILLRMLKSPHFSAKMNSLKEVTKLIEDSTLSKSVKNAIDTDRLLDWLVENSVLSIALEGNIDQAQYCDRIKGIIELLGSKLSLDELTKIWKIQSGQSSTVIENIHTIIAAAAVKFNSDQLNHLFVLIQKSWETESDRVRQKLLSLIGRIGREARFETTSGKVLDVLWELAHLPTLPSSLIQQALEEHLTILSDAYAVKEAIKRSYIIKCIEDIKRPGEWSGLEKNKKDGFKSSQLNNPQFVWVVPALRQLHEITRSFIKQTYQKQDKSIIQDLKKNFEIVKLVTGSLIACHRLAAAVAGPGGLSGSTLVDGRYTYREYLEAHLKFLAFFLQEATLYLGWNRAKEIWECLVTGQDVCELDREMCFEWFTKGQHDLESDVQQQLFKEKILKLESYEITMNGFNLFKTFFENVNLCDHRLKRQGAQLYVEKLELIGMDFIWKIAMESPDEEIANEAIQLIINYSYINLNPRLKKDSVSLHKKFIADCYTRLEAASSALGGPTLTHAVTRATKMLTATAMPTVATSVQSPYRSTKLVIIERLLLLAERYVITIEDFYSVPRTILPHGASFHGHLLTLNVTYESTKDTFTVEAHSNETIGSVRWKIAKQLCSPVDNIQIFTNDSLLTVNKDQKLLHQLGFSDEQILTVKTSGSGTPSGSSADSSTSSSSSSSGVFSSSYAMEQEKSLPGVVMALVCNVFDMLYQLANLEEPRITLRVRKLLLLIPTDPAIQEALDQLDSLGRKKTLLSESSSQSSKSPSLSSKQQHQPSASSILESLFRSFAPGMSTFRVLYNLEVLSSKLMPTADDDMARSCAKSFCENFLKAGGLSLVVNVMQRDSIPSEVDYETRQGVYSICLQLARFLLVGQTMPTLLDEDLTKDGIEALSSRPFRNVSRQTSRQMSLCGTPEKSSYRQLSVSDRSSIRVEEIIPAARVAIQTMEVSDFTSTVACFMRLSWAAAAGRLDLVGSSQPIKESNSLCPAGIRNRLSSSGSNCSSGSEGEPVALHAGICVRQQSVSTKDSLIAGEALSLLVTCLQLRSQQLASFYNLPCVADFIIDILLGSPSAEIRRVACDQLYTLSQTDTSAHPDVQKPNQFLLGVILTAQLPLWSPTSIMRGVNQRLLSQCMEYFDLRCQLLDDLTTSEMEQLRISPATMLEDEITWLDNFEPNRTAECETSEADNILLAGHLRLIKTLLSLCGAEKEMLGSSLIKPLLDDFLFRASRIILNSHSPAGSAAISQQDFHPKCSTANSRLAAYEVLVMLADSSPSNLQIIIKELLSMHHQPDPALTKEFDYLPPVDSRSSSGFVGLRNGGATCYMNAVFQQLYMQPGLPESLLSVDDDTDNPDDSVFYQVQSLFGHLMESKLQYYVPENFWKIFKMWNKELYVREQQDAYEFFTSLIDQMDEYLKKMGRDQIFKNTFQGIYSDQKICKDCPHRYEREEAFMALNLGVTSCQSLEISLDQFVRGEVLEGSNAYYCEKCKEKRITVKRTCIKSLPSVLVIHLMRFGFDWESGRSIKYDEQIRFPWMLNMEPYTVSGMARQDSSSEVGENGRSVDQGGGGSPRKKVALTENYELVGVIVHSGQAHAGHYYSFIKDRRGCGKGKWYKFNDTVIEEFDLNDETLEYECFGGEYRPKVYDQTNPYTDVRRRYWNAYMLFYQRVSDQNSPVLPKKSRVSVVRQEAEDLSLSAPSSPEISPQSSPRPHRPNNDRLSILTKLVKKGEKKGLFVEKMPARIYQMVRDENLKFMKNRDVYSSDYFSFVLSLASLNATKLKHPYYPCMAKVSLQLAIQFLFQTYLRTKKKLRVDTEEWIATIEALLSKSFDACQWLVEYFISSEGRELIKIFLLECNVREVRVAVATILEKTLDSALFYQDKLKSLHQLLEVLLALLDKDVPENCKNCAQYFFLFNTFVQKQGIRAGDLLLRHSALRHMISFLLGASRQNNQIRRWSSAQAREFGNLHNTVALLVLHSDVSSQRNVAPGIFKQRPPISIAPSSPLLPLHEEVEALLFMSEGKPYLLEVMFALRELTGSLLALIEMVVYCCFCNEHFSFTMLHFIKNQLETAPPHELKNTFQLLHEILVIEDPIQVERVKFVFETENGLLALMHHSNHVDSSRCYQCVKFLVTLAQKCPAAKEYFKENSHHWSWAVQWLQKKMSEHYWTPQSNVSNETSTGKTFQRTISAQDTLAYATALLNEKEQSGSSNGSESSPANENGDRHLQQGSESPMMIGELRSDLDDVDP
smiles,measurement,setting,value
Cc1n[nH]c2c1CN(C(=O)CCl)CC2,log2 ratio of Biotin-Ahx-Ub-VS probe labelling,USP19,-1.23 (active)
same,log2 ratio of Biotin-Ahx-Ub-VS probe labelling,USP24,-1.26 (active)
same,log2 ratio of Biotin-Ahx-Ub-VS probe labelling,USP25,-0.783
same,log2 ratio of Biotin-Ahx-Ub-VS probe labelling,USP28,-1.29 (active)
